# Bioassay records: PubChem BioAssay, National Center for Advancing Translational Sciences (NCATS)
# Only some compounds are listed: those with a hit (about 3.3% of all), similar ones and a draw of the others.
# PI4K2A inh – PI4K2A (human) kinase inhibition. 0.13% of 420,000 active. Q9BTU6. AID 1346378. activity change, negative = inhibition, % at 76.9 µM. purified PI4K2A, ADP-Glo luminescence, 1 h; hits give low values; in the data active = activity change below about -50%; inconclusive = mostly about -30% to -49%;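 also: -100% = wells without enzyme as full effect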
# Target sequence (Q9BTU6 whole entry, looked up): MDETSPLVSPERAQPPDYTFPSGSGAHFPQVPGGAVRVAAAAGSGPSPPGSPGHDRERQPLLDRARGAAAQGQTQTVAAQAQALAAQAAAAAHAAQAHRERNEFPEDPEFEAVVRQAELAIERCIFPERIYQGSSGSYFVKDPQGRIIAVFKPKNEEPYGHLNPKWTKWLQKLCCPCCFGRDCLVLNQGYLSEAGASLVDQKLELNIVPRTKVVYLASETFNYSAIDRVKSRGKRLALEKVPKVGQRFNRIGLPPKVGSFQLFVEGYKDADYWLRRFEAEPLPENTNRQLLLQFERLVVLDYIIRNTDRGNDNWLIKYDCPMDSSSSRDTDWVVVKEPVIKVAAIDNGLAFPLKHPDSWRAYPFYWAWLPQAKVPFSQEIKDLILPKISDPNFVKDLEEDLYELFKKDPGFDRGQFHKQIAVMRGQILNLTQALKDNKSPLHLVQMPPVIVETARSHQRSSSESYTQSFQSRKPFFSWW
#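 ADP-Glo luminescence measured ADP generated by PI4K2A enzyme (4 ug/mL before mixing) with 1.2 mM PI substrate (pre-mix) and 300 microM ATP (pre-mix). Tris pH7.5 buffer with MgCl2, Triton X-100; 1 h reaction at ambient temperature.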
# DRD3 agonist – agonists of human D3 dopamine receptor; max activation, %; 0.58% of 410,000 active; AID 652048; P35462; D3R DiscoveRx beta-arrestin cells, luminescence, 90 min; in the data active = max activation above about 30%; also: 0% is about no effect
#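 Agonist mode: compounds and dopamine controls were applied to plated cells for 90 min at 37 degrees C after an overnight attachment at 1500 cells/well. Luminescent read-out followed 30 - 60 minutes at room temperature with DiscoveRx detection reagent.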
# LDHA block – blocks human lactate dehydrogenase A. purified LDHA, NADH/diaphorase-resazurin fluorescence; hits give low values. activity change, % (values are at about 110 or 230 µM). 0.15% of 480,000 active. P00338. AID 1347041; in the data active = activity change below about -30%; inconclusive = mostly about -25% to -30%;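 also: plate controls were DMSO wells for no effect and wells without enzyme for full effect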
#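 Human LDH5 (2 nM) was incubated with 0.06 mM NADH and 0.2 mM pyruvate for 5 min at room temperature in Tris pH 7.4. Remaining NADH was coupled through diaphorase/resazurin, and resorufin fluorescence was read at 0 and 20 min.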
# PI5P4Ka inh – inhibitors of human PI5P4K alpha. PI5P4Kalpha enzyme, ADP-Glo luminescence, 60 min; hits give low values. 1.2% of 330,000 active. max response, %. AID 652105. P48426; active = max response of -50% or lower; inconclusive = between -30% and -50%; inactive = -30% or higher; also: value at the top dose of about 77 µM; % is scaled to controls: 0 for no effect and ±100 for the full control effect
#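 Controls without substrate or without enzyme flank wells where PI5P4Kalpha converts substrate using 5 microM ATP (final). Incubation lasts 60 minutes at room temperature; ADP formed is read by ADP-Glo luminescence.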
# D3 antag – antagonists of human D3 dopamine receptor; AID 652054; D3R cells, DiscoveRx beta-arrestin luminescence, antagonist mode; hits give low values; 2.5% of 360,000 active; P35462; max response, negative = inhibition, %; in the data active = max response below about -50%; inconclusive = no clear call, values can overlap the other calls; also: % is scaled to controls: 0 for no effect and ±100 for the full control effect
#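 Cells plated overnight at 1500 cells/well, then exposed to library compounds with dopamine controls for 90 minutes at 37 degrees C. DiscoveRx reagent added for 30–60 minutes at room temperature; luminescence read, quantitative HTS format.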
# Active calls of the source: *; ? = inconclusive; · = no result shown.
SMILES,PI4K2A inh,DRD3 agonist,LDHA block,PI5P4Ka inh,D3 antag
Fc1ccc(N=Cc2ccc(C=Nc3ccc(F)cc3F)cc2)c(F)c1,·,·,5,·,·
CCN(CC)CCCn1c(=S)[nH]c2ncccc2c1=O,-12,-11,2,-18,-53*
Cc1n[nH]c2c([N+](=O)[O-])c(=O)[nH]c(=O)n12,2,5,-6,-67*,11
COc1ccc2c(c1)C1(Nc3ccccc3-c3nc4ccccc4n31)C(=O)N2 (configuration not stated),-4,0,-5,·,-59*
O=C(CSc1nnc(NC2CC2)s1)Nc1ccc(N2CCOCC2)cc1,-2,-4,-13,-1,1
CCCN[C@H]1CCc2nc(N)sc2C1,4,88*,-3,-3,5
Cc1ccc(NC(=O)c2nc[nH]c2C(=O)N2CCN(C(=O)OC(C)(C)C)CC2)cc1,1,5,-6,11,6
COc1ccc(Nc2nnc(SC(C)C#N)s2)cc1 (configuration not stated),·,·,12,·,·
CC(C)(C)c1ccc(OCC(O)CN2CCCC2)cc1 (configuration not stated),8,-20,-7,-1,1
O=C(CSc1nc2c([nH]c3ccccc32)c(=O)n1-c1ccccc1F)NCC1CCCO1 (configuration not stated),2,-29,-2,3,-78*
CCCN1CCC(NC(=O)CCc2nnc(-c3ccccc3)o2)CC1,2,-6,5,2,-53*
Cc1ccc(S(=O)(=O)N2CCOCC2)cc1NC(=O)CNCc1cccnc1,4,80*,-40*,0,21
Cc1ccc(S(=O)(=O)Nc2cccc(C(=O)NC3CCN(Cc4ccccc4)CC3)c2)cc1F,-3,-29,2,7,-23
NC(=O)C1CCN(C(=O)c2cc3ccccc3[nH]2)CC1,·,·,-1,·,·
Cc1ccccc1NC(=O)Nc1nc(C(N)C2CCCCC2)cs1 (configuration not stated),0,-11,0,-4,-84*
CCCCn1c(SCC(=O)N2CCC(C)CC2)nc2ccsc2c1=O,-2,30*,-9,·,11
CC(OCC(O)CN(C)CCOc1ccccc1)c1ccc(Cl)cc1 (configuration not stated),0,-5,-9,-2,-69*
O=C(c1ccc(Cl)cc1)c1ccc(CN2C(=O)c3ccccc3C2=O)o1,-12,-5,-6,-3,-64*
Clc1cccc(N2CCN(c3ncnc4nc[nH]c34)CC2)c1,-1,-1,13,-2,14
Cc1ccc(OCCN(C)C(=O)c2ccc3[nH]c(C)c(C)c3c2)cc1,·,·,1,·,·
CN(C(=O)/C=C/c1cccc(Cl)c1)C1(c2ccccc2Cl)CCCCC1=O (configuration not stated),·,·,0,·,·
O=C(CCN1CCN(c2ccccc2)CC1)Nc1cccc(Br)c1,1,3,-1,-5,-73*
CN1CCN(Cc2nc3c(c(=O)n(C)c(=O)n3C)n2CCCc2ccccc2)CC1,3,1,-2,2,-52*
Cc1cc(C)c2oc(-c3cccc(NC(=O)COc4ccc(Cl)cc4C)c3C)nc2c1,·,·,-6,·,·
CC(C)C[C@H](NC(=O)c1nc[nH]c1C(=O)N[C@@H](CC(C)C)C(=O)OC(C)(C)C)C(=O)OC(C)(C)C,-3,-16,5,4,-55*
SMILES,PI4K2A inh,DRD3 agonist,LDHA block,PI5P4Ka inh,D3 antag
O=S(=O)(Cc1ccc(Cl)cc1)c1nc2ccccc2nc1N1CCCC1,·,·,3,·,·
Cc1cc(NC(=O)C2C3C=CC(C3)C2C(=O)O)no1 (configuration not stated),3,13,1,·,29
CN(C)C(CNC(=O)CCc1ncc(-c2ccccc2)o1)c1cccc(F)c1 (configuration not stated),·,·,14,·,·
Cc1ccc(C)c(NC(=O)C(C)SC(c2ccc(F)cc2)c2ccc(F)cc2)c1 (configuration not stated),·,·,-3,·,·
CCC(=O)Nc1nc2ccccc2n1CCN(CC)CC,-3,-33,-4,·,-20
C=CCn1c(=O)c2c(nc(-n3nc(C)c(C)c3C)n2CC(=C)C)n(C)c1=O,·,·,-32*,·,·
O=C(C1CCC(C(=O)N2CCc3ccccc32)CC1)N1CCc2ccccc21 (configuration not stated),-5,-10,-1,5,-59*
Cc1cccc(CN2CCN(C(=O)c3cccc4ccccc34)CC2)c1,0,2,-10,-4,12
O=C(c1cc2ccccc2o1)N1CCN(CCOc2ccccc2)CC1,-8,58*,3,-2,25
O=C(Nc1noc2ccccc12)c1cccc(F)c1,-26,-8,-5,·,·
CC(=O)NC(CC(=O)Nc1ccc(S(=O)(=O)N2CCCC2)cc1)c1ccccc1 (configuration not stated),1,-3,-3,2,?
CC(=O)N1CCN(C(=O)CSc2cc(C)c3cccc(C)c3n2)CC1,·,·,9,·,·
